In the library only some 0.51% were active in any assay of this set; here they are far more common.
E coli growth-1: reduces bacterial viability in AddAB counter-screen; E. coli V3065 growth, OD600 absorbance, 18 h; inhibition, % at 11.9 µM; 330,000 tested, 0.27% active;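 active = inhibition above the campaign's mean inhibition across all tested compounds plus 3 SD, cut at about 9.9% in these data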;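 also: uninfected addAB+ strain grown without phage in ampicillin broth; 0% = DMSO wells and 100% = ciprofloxacin 0.95 µg/ml wells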
phage Ecoli inh: E. coli growth loss with phage present. AID 651602. 360,000 tested, 0.26% active. growth absorbance. inhibition, % at 11.9 µM; in the data active = inhibition above about 11%
AddAB inh: less growth of phage-infected E. coli with AddAB; E. coli expressing H. pylori AddAB, absorbance growth; 330,000 tested, 0.29% active; AID 435030; inhibition, % at 11.9 µM; in the data active = inhibition above about 12%;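 also: 0% = vehicle wells of infected cells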
Tat export inh: blocks Tat-dependent protein export in E. coli. E. coli MC4100 TorA-mCherry Tat export, fluorescence. inhibition, % at 10 µM. 340,000 tested, 0.036% active;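 active = mean replicate inhibition at least 50% and at least half of replicates individually reaching 50%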;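 also: exported cargo escapes ClpAP degradation while cytoplasmic cargo is degraded and loses fluorescence; 0% = median of neutral control wells and 100% = median of NaSCN control wells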
E coli growth-2: blocks Escherichia coli growth | AID 1053175 | OD600 absorbance (no concentration beside the values) | 330,000 tested, 0.21% active | OD600, 23 h; hits give low values;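 active = OD600 absorbance below the run mean of sample wells minus 3.6 SD, in any replicate, cut at about 0.56 in these data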
AddAB conf: growth loss of T4-infected E. coli expressing H. pylori AddAB, confirmed | shares compounds with AddAB inh | E. coli V3065 expressing H. pylori AddAB, T4 phage, OD; T4 phage with gene 2 nonsense mutations | inhibition, % at 11.9 µM | 880 tested, 64% active | AID 488942;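 active = mean inhibition above a set limit taken from the earlier primary screen, cut at about 13% in these data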;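 also: higher means less bacterial growth since AddAB block lets phage replicate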
RecBCD counter: reduces growth of phage-infected RecBCD+ E. coli, AddAB inhibitor counter-screen | shares compounds with AddAB inh | E. coli V66 + mutant T4 phage, OD growth | inhibition, % at 11.9 µM | 880 tested, 73% active;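 active = mean inhibition above the mean of solvent-only control wells plus 3 SD, cut at about 4% in these data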;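 also: optical density read after an 18 h incubation at 37 °C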
Bact viability: counter-screen: bacterial growth inhibition; shares compounds with AddAB inh; bacterial viability, absorbance (AddAB counterscreen); inhibition, % at 11.9 µM; 880 tested, 35% active; in the data active = inhibition above about 25%
An asterisk follows results filed as active; . = not tested or not shown.

SMILES	E coli growth-1	phage Ecoli inh	AddAB inh	Tat export inh	E coli growth-2	others
CN(C)C1C(=O)C(C(N)=O)=C(O)[C@@]2(O)C(=O)C3=C(O)c4c(O)cccc4[C@@](C)(O)C3CC12 (stereo not given in full)	.	.	.	.	0.065*
O=c1[nH]c(=S)n(C2CC2)c(O)c1C=NCc1cccnc1	0	.	0	.	0.66
CNc1cc(Cl)c2nonc2c1[N+](=O)[O-]	.	8	.	-37	0.46*
CC1CCC2C(C)C(=O)OC3OC4(C)CCC1C32OO4 (stereo not given)	1	3	1	-2	0.43*
COC(=O)C1=C(c2cccc(OCc3ccccc3)c2)CC2CCC1N2C(=O)NCc1ccc2[nH]ccc2c1 (stereo not given)	.	.	.	.	0.69
O=c1[nH]c(=S)n(C2CC2)c(O)c1C=NCc1ccc(F)cc1	15*	2	27*	-1	0.53	AddAB conf=62*;RecBCD counter=0;Bact viability=26*
COc1cc2cc(C(=O)N3CC(COS(C)(=O)=O)c4ccc(O)cc43)[nH]c2c(OC)c1OC (stereo not given)	.	.	.	58*	.
COC(=O)C1=C(c2ccc(F)cc2OCc2ccccc2)CC2CCC1N2C(=O)NCCN1CCOCC1 (stereo not given)	.	.	.	.	0.7
C1=C(CCNCc2ccccc2)CCCC1	-1	6	3	-5	0.45*
COC(=O)C1=C(c2ccc(-c3ccccc3)c(F)c2)CC2CCC1N2C(=O)NCCc1ccccc1 (stereo not given)	.	.	.	.	0.74
COC(=O)C1=C(c2cc3ccccc3s2)CC2CCC1N2C(=O)NC(C)C (stereo not given)	.	.	.	.	0.67
COC(=O)C1=C(c2ccc(OCc3ccccc3)cc2)CC2CCC1N2C(=O)NCc1ccc([N+](=O)[O-])cc1 (stereo not given)	.	.	.	.	0.74
Cc1ccc(C[n+]2c(-c3ccc(C)cc3)cc(-c3ccc(C)cc3)cc2-c2ccc(C)cc2)cc1	25*	.	16*	-3	0.41*	AddAB conf=55*;RecBCD counter=12*;Bact viability=13
Oc1c(Br)c(Br)c(Br)c(Br)c1Br	15*	.	18*	-2	.	AddAB conf=22*;RecBCD counter=20*;Bact viability=21
COC(=O)C1=C(c2ccc(OC)c(OC)c2)CC2CCC1N2C(=O)NCc1cccc2ccccc12 (stereo not given)	.	.	.	.	0.68
Clc1ccc(C(c2ccc(Cl)cc2)n2cc[n+](CC(OCc3ccc(Cl)cc3Cl)c3ccc(Cl)cc3Cl)c2)cc1 (stereo not given)	5	7	0	15	0.094*
COC(=O)C1=C(c2c(C)noc2C)CC2CCC1N2C(=O)NC(C)C (stereo not given)	.	.	.	.	0.69
COC(=O)C1C(O)C(C)C(O)C(C)C=CC=C(C)C(=O)Nc2c(C)c(OC(C)=O)c3c(c2O)C(=O)C(C)=C2OCOC(=C23)C(C)=CC(C)(O)C(O)C(C)C1O (stereo not given)	.	.	.	.	0.12*
COC(=O)C1=C(c2ccc3ccccc3c2)CC2CCC1N2C (stereo not given)	.	.	.	.	0.67
CC1=CC(=O)OC2CC3OC4CC(C)C5OC6CC7O[C@]8(C)CC=CC9OC%10CC%11OC(CC(C)C%12OCCO%12)CC(O)[C@]%11(C)OC%10CC9OC8C[C@]7(C)O[C@]6(C)CCC5OC4C[C@]3(C)OC12 (stereo not given in full)	.	.	.	.	0.71
COC(=O)C1=C(c2cccc(OC)c2OC)CC2CCC1N2C(=O)N1CCC(C)CC1 (stereo not given)	.	.	.	.	0.63
COC(=O)C1=C(c2ccc(C(C)=O)cc2)CC2CCC1N2C(=O)NCCNC(C)=O (stereo not given)	.	.	.	.	0.68
CN(C)C1C(=O)C(C(N)=O)=C(O)[C@@]2(O)C(=O)C3=C(O)c4c(O)cccc4[C@@](C)(O)C3C(O)C12 (stereo not given in full)	.	.	.	.	0.07*
Fc1ccc(CNCCc2ccccc2)cc1	1	5	2	-2	0.68
c1ccc(-c2nc(N3CCOCC3)s[n+]2-c2ccccc2)cc1	3	2	4	-2	0.52*

Assay outcomes deposited in PubChem by several laboratories.
